Reference: PubChem BioAssay (NCATS)
Inconclusive results are not listed. Entries that show only a call come without a potency. A number with no mark means an inactive call. Active and inactive are the calls of the source. Calls follow the shape of the dose curve; as a rule, active = well fitted inhibition curve with a large enough effect; inconclusive = small, poorly fitted or top-dose-only effect; inactive = flat fitted curve, though single readings scatter.

Each molecule was assayed against Calcium and integrin-binding protein 1 (Homo sapiens) (UniProt Q99828) (assay: Primary qHTS for Identification of Calcium Integrin Binding Protein 1 (CIB1) Competitor (AID 1508620;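 also: GST tagged CIB1 binding a fluorescein labelled alphaIIb integrin peptide tracer; top concentration of the series differs between compounds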)). Details: CIB1-GST / FITC-alphaIIb peptide fluorescence polarization; series mostly up to 57.7 µM.
In short: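 CIB1-GST (1 uM final) and compound incubated 15 min at room temperature before adding FITC-alphaIIb peptide tracer (100 nM final). Competition for binding read by fluorescence polarization (ex 480, em 540) after another 15 min at room temperature.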

Calcium and integrin-binding protein 1 (Homo sapiens), sequence (Q99828 whole entry, looked up): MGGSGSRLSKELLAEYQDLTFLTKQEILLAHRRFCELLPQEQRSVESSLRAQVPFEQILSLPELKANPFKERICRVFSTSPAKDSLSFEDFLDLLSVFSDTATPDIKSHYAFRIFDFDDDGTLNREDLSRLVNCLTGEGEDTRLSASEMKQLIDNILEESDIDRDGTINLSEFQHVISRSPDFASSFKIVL

SMILES	Potency	activity change, negative = inhibition
COC(=O)C1=COC(O[C@@H]2O[C@H](COC(=O)/C=C/c3ccc(O)cc3)[C@@H](O)[C@H](O)[C@H]2O)C2C(CO)=CCC12 (stereo partly drawn)	inactive	
CC1OC(O[C@@H]2[C@@H](O)[C@H](OC(=O)[C@]34CCC(C)(C)C[C@H]3C3=CCC5[C@@]6(C)CC[C@H](O[C@@H]7O[C@H](C(=O)O)[C@@H](O)[C@H](O[C@@H]8OC[C@@H](O)[C@H](O)[C@H]8O)[C@H]7O[C@@H]7O[C@H](CO)[C@H](O)[C@H](O)[C@H]7O)[C@@](C)(C=O)C6CC[C@@]5(C)[C@]3(C)C[C@H]4O)O[C@H](C)[C@@H]2OC2OC(C)C(OC3OCC(O)C(O)C3O)C(O)C2O)C(O)C(O)C1O (stereo partly drawn)		3.33% [at 12.4 µM]
C#CCCCn1cc(-c2cccc3c2N[C@@H](C)CC(=O)N3)cn1	inactive	
COC1CC(O[C@H]2CC[C@@]3(C)C(=CC[C@]4(O)C3[C@H](O)[C@@H](O)[C@]3(C)[C@@H]([C@H](C)O)CC[C@@]34O)C2)OC(C)C1OC1CC(OC)C(OC2CC(OC)C(OC3OC(C)C(OC4OC(CO)C(O)C(O)C4O)C(OC)C3O)C(C)O2)C(C)O1 (stereo partly drawn)	inactive	
CC1=C2CC(C)(C)CC2C(O)C2=C(C1)C(=O)OC2O (stereo not drawn)	inactive	
CCOC(=O)C(CCc1ccccc1)NC(C)C(=O)N1Cc2ccccc2CC1C(=O)O (stereo not drawn)	inactive	
C/C=C(/C)C(=O)O[C@H]1C[C@]2(C)O[C@@H]2[C@@H](OC(C)=O)[C@@]2(C)CC[C@@](O)(C(C)C)[C@H]12	inactive	
COc1cc(C2CC(=O)Nc3c2cc(Br)c2ccccc32)cc(OC)c1OC (stereo not drawn)	inactive	
